{"source": "PubChem BioAssay AID778", "about": "(Sanford-Burnham Center for Chemical Genomics, 2007)", "note": "Hit rate of the full screen: of about 96,000 compounds, about 20,000 (21%) were called active. The list is a sample of the results. A number with no mark means an inactive call.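 Rule for the calls: active = CYP2C19 inhibition above a set limit at 5 µM in the primary screen (cut at about 50% in these data); inactive = the rest.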"}
{"molecular_target": "Cytochrome P450 2C19 (Homo sapiens) (UniProt P33261)", "sequence (P33261 whole entry, looked up)": "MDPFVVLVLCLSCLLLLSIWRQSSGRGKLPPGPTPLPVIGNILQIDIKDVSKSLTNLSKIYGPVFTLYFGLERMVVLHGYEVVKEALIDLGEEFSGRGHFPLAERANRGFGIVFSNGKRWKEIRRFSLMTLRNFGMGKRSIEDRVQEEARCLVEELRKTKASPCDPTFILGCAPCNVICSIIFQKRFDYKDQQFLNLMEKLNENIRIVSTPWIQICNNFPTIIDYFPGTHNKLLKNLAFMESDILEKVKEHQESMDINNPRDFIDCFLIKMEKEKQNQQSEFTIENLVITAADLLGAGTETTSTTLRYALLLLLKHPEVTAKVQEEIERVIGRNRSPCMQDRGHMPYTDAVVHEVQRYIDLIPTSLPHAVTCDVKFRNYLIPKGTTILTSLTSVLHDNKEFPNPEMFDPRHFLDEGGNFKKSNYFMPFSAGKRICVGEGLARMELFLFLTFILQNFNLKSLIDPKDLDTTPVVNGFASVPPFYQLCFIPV", "test": "blockers of cytochrome P450 2C19 activity – biochemical, luminescence, ADME assay, primary screen (AID 778);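 note: plate controls were negative control wells for no effect and 2.5 mM tranylcypromine positive control for full effect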", "conditions": "CYP2C19 Supersomes, luciferin-H EGE luminescence, 30 min; at 5 µM; stronger effect = higher value"}
{"smiles": "CCOC(=O)C(C)Oc1cccc2c(=O)n(CC(=O)N3CCc4ccccc43)ccc12", "note": "(configuration not stated)", "inhibition": "8.2%"}
{"smiles": "COc1ccc(-n2c(C)nc3c(cnn3-c3ccccc3)c2=O)cc1", "inhibition": "14.9%"}
{"smiles": "O=C(Oc1ccc2c(c1)CCC2)N1CCOCC1", "inhibition": "11.1%"}
{"smiles": "CCC(C)c1ccc(O)c(/C=N/O)c1", "note": "(configuration not stated)", "inhibition": "-21.8%"}
{"smiles": "CCOC(=O)c1c(NC(=S)NC(=O)c2ccco2)sc2c1CCCC2", "inhibition": "-3.4%"}
{"smiles": "CCCCOc1ccc(NC(=O)CSCC(=O)OCC)cc1", "inhibition": "14.3%"}
{"smiles": "O=c1cccc(-c2ccc(Br)cc2)o1", "inhibition": "-9.6%"}
{"smiles": "CCc1nnc(NC(=O)CSc2nnc(COc3ccc(C#N)cc3)n2-c2ccccc2)s1", "inhibition": "4.5%"}
{"smiles": "COc1cnc(SCc2ccc(Cl)c(Cl)c2)nc1Cl", "inhibition": "52.9% (active)"}
{"smiles": "CC1CC(C)CN(CC(=O)Nc2ccc(S(N)(=O)=O)cc2)C1", "note": "(configuration not stated)", "inhibition": "4.7%"}
{"smiles": "CCN(CC)C(=O)C1CCC(C)(C(=O)O)C1(C)C", "note": "(configuration not stated)", "inhibition": "-4.4%"}
{"smiles": "CCC(=O)Nc1ccccc1C(=O)N1CCN(Cc2ccccc2)CC1", "inhibition": "65% (active)"}
{"smiles": "CC(C)(C)c1cc(CN2CCN(CCC#N)CC2)cc(C(C)(C)C)c1O", "inhibition": "-2.1%"}
{"smiles": "CC(=O)c1cccc(NC(=O)Nc2ccc(C)cc2)c1", "inhibition": "-13.3%"}
{"smiles": "COc1ccccc1N(C(=O)Cn1nnc2ccccc21)C(C(=O)NCc1ccco1)c1ccc(C)o1", "note": "(configuration not stated)", "inhibition": "68% (active)"}
{"smiles": "O=C(NCCN1CCOCC1)[C@H](Cc1ccccc1)N1C(=O)c2ccccc2C1=O", "inhibition": "-8.6%"}
{"smiles": "Cc1ccc2oc(=O)c3cnn(CC(=O)N(Cc4ccco4)C4CCCCC4)c3c2c1", "inhibition": "7.4%"}
{"smiles": "O=C1c2cccc3cccc(c23)N1CN1CCN(c2ccccn2)CC1", "inhibition": "1.9%"}
{"smiles": "CC(=O)N1CSCC1C(=O)O", "note": "(configuration not stated)", "inhibition": "2.2%"}
{"smiles": "O=C(CCCN1C(=O)CCC1=O)Nc1ccc(Cl)c(C(F)(F)F)c1", "inhibition": "11.2%"}
{"smiles": "Cc1ncc(CC(=O)n2cc(C(=O)c3cc(Cl)ccc3O)cn2)s1", "inhibition": "61% (active)"}
{"smiles": "O=C(Cn1nnc(-c2ccc3c(c2)OCO3)n1)NCc1ccco1", "inhibition": "0.8%"}
{"smiles": "CCOC(=O)Cc1csc(NC(=O)CSc2nc(C)cc(=O)[nH]2)n1", "inhibition": "12.8%"}
{"smiles": "COc1ccc(N2CCN(C(=O)CSc3nnc4ncccn34)CC2)cc1", "inhibition": "29.2%"}
{"smiles": "Cc1ccc2nc(SC(C)C(=O)NCc3ccco3)[nH]c2c1", "note": "(configuration not stated)", "inhibition": "19.9%"}
{"smiles": "CC(=O)Nc1nc(C)c(Cc2ccccc2)c(=O)[nH]1", "inhibition": "6.3%"}
{"smiles": "Cc1cc(C(=O)N2CCN(c3ccccn3)CC2)c(C)o1", "inhibition": "56.8% (active)"}
{"smiles": "CCCCOC(=O)c1ccc(N2C(=O)CC(N3CCN(C/C=C/c4ccccc4)CC3)C2=O)cc1", "note": "(configuration not stated)", "inhibition": "86.2% (active)"}
{"smiles": "CN(C)c1ccc(NC(=S)N(CCc2ccccc2)C2CC(=O)N(c3c(Cl)cccc3Cl)C2=O)cc1", "note": "(configuration not stated)", "inhibition": "13.4%"}
{"smiles": "CCOC(=O)N1CCN(C(=O)Cc2ccc(-n3c(=S)[nH]c4ccccc4c3=O)cc2)CC1", "inhibition": "17.9%"}
{"smiles": "CCOC(=O)c1nc(C)n(-c2ccc(Cl)cc2Cl)n1", "inhibition": "16.5%"}
{"smiles": "CCOC(=O)c1sc(C)c2c1NC(C)(c1cccc3ccccc13)NC2=O", "note": "(configuration not stated)", "inhibition": "82% (active)"}
{"smiles": "CCOC(=O)c1c(C)[nH]c(C(=O)NCc2ccccc2OC)c1C", "inhibition": "44.3%"}
{"smiles": "Brc1ccc(/C=N/N2CCN(C3c4ccccc4-c4ccccc43)CC2)s1", "inhibition": "11.5%"}
{"smiles": "COc1cc(/C=C(\\C#N)c2nc3c(s2)CC(C)CC3)ccc1O", "note": "(configuration not stated)", "inhibition": "2.4%"}
{"smiles": "COc1ccc(C2C(C(C)=O)=C(O)C(=O)N2c2nccs2)cc1", "note": "(configuration not stated)", "inhibition": "-17%"}
{"smiles": "Cc1cccc(NC(=O)/C(=C\\c2ccco2)NC(=O)c2ccccc2)c1", "inhibition": "13.6%"}
{"smiles": "CC1CC(C)CN(CC(=O)N2c3ccccc3CCc3ccccc32)C1", "note": "(configuration not stated)", "inhibition": "24.7%"}
{"smiles": "C=CCn1c(C2CC(=O)N(c3ccc(C)cc3)C2)nc2ccccc21", "note": "(configuration not stated)", "inhibition": "76.7% (active)"}
{"smiles": "CSc1ccc(-c2c(C#N)c(N)nc3c2c(C)nn3-c2ccccc2)cc1", "inhibition": "4.1%"}
{"smiles": "Oc1c(C(c2ccccn2)N2CCOCC2)ccc2cccnc12", "note": "(configuration not stated)", "inhibition": "-8.6%"}
{"smiles": "CCC1(CC)Cc2ccccc2-c2nc3ccccc3c(=O)n21", "inhibition": "13.4%"}
{"smiles": "COc1ccc(OC(C)C(=O)Nc2cccnc2)cc1", "note": "(configuration not stated)", "inhibition": "7.1%"}
{"smiles": "Cc1cc(C)nc(N2CCN(c3ncnc4c3oc3ccccc34)CC2)n1", "inhibition": "-16.1%"}
{"smiles": "Nc1nc(SCc2ccccc2Cl)n[nH]1", "inhibition": "0.1%"}
{"smiles": "Clc1ccc(Nc2nc(-c3cccs3)cs2)nc1", "inhibition": "0.8%"}
{"smiles": "Cc1ccc(C2(c3ccc(C)cc3)NC(=O)N(Cc3c(C)noc3C)C2=O)cc1", "inhibition": "14.6%"}
{"smiles": "COc1ccc(-c2nnc(SC(=O)N3c4ccccc4Sc4ccccc43)o2)cc1", "inhibition": "11.9%"}
{"smiles": "CCOC(=O)c1ccc(NC(=O)CS(=O)(=O)c2cn(CC)c3ccccc23)cc1", "inhibition": "20.6%"}
{"smiles": "COc1ccc(-n2ncc3c(N4CCCc5ccccc54)ncnc32)cc1", "inhibition": "12.3%"}
{"smiles": "O=C(Nc1ccc(S(=O)(=O)N2CCCCC2)cc1)c1cnccn1", "inhibition": "9.9%"}
{"smiles": "CCOC(=O)Cn1c(=O)oc2cc(S(=O)(=O)N(C)Cc3ccco3)ccc21", "inhibition": "14.9%"}
{"smiles": "CCCS(=O)(=O)N1CCC(C(=O)NCCCN(C)Cc2ccccc2)CC1", "inhibition": "6.8%"}
{"smiles": "COc1ccc(CNC(=O)C2CCC(CNc3c(N4CCOCC4)c(=O)c3=O)CC2)cc1", "note": "(configuration not stated)", "inhibition": "-12.8%"}
{"smiles": "O=C(Nc1nc2ccc(S(=O)(=O)N3CCCC3)cc2s1)C1CCCO1", "note": "(configuration not stated)", "inhibition": "-2.2%"}
{"smiles": "O=C(c1ccco1)N1CCN=C1SCc1cccc(Cl)c1", "inhibition": "20.6%"}
{"smiles": "CCOC(=O)c1nc(N)sc1C(=O)OCC", "inhibition": "-0.6%"}
{"smiles": "COc1ccc(-n2c(SCC(=O)OC(C)C)nnc2-c2ccccn2)cc1", "inhibition": "12%"}
{"smiles": "CCOC(=O)c1cccc(NC(=O)C2CCCN(S(=O)(=O)c3cnc[nH]3)C2)c1", "note": "(configuration not stated)", "inhibition": "58.5% (active)"}
{"smiles": "O=C(Cc1ncc(C(F)(F)F)cc1Cl)Nc1cccc(Br)c1", "inhibition": "55.7% (active)"}
{"smiles": "Cc1nc(N2CCCC2C(=O)O)c2oc3ccccc3c2n1", "note": "(configuration not stated)", "inhibition": "2.4%"}
{"smiles": "Brc1ccc(C2=CC(c3ccco3)n3ncnc3N2)cc1", "note": "(configuration not stated)", "inhibition": "33%"}
{"smiles": "Cn1ncc2c(Nc3cccc4ccccc34)ncnc21", "inhibition": "12.9%"}
{"smiles": "CCc1c(C)sc(NC(=O)OC)c1C(=O)N1CCOCC1", "inhibition": "-0.7%"}
{"smiles": "COc1ccc(N(C(=O)c2cccnc2)S(=O)(=O)c2ccc3c(c2)n(C)c(=O)n3C)cc1", "inhibition": "57.8% (active)"}
{"smiles": "c1cnn(-c2cc(N3CCOCC3)ncn2)c1", "inhibition": "5.4%"}
{"smiles": "O=C(Cn1cncn1)N/N=C/c1c2ccccc2cc2ccccc12", "inhibition": "80% (active)"}
{"smiles": "O=C(CSCc1ccc([N+](=O)[O-])cc1)NCCSCc1ccccc1", "inhibition": "21.3%"}
{"smiles": "COc1cccc(NC(=O)C2c3cc(OC)c(OC)cc3C(=O)N(C)C2c2cccnc2)c1", "note": "(configuration not stated)", "inhibition": "50.1% (active)"}
{"smiles": "CCCCC(CC)C(=O)Nc1ccc(Cl)cn1", "note": "(configuration not stated)", "inhibition": "7.2%"}
{"smiles": "Cn1c(=O)n(C)c2cc(S(=O)(=O)N3CCCc4ccccc43)ccc21", "inhibition": "98.7% (active)"}
{"smiles": "Fc1ccc(N2N=C(c3cccs3)CC2c2ccco2)c(F)c1", "note": "(configuration not stated)", "inhibition": "2.3%"}
{"smiles": "Cc1nn(-c2ccccn2)c2c1C(c1ccncc1)C1=C(CC(C)(C)CC1=O)N2", "note": "(configuration not stated)", "inhibition": "98.7% (active)"}
{"smiles": "Cc1cc(NC(=O)CSc2nnc(-c3ccc(Cl)s3)o2)no1", "inhibition": "32.4%"}
{"smiles": "Cc1ccc(SCC(=O)Nc2ncc(C)s2)cc1", "inhibition": "49.5%"}
{"smiles": "C=CCNc1ncnc2ccc(Br)cc12", "inhibition": "20.7%"}
{"smiles": "Cc1sc(NC(=O)C2C3CCC(O3)C2C(=O)O)c(C(=O)OC(C)C)c1-c1ccc(Cl)cc1", "note": "(configuration not stated)", "inhibition": "19.7%"}
{"smiles": "COc1ccccc1Nc1ncc(C(C)=O)c(C)n1", "inhibition": "1.3%"}
{"smiles": "O=C(Nc1ccncc1)c1c(F)cccc1F", "inhibition": "52.4% (active)"}
{"smiles": "COc1ccc(N(CC(=O)NC(C)(C)C)C(=O)c2ccco2)cc1", "inhibition": "-6.7%"}
{"smiles": "COc1cc(SC)ccc1C(=O)NCCOc1ccccc1Cl", "inhibition": "94.9% (active)"}
{"smiles": "COc1ccc(C2CC(c3ccc(Cl)cc3Cl)Nc3nc(N)nn32)cc1OC", "note": "(configuration not stated)", "inhibition": "-12.5%"}
{"smiles": "Fc1ccccc1COc1ccccc1CNCc1ccncc1", "inhibition": "96.3% (active)"}
{"smiles": "O=C(COc1ncnc2c(Cl)cc(Cl)cc12)N1CCN(S(=O)(=O)c2ccccc2)CC1", "inhibition": "-6.9%"}
{"smiles": "Cc1cc([N+](=O)[O-])c(N2CCC[C@@H]2C(=O)O)c([N+](=O)[O-])c1", "inhibition": "-5.1%"}
{"smiles": "CC1Cc2ccccc2N1C(=O)Cn1cnc2ccccc2c1=O", "note": "(configuration not stated)", "inhibition": "9.8%"}
{"smiles": "COc1ccc(CC(=O)Nc2sc(Cc3ccccc3)c(C)c2C(N)=O)cc1", "inhibition": "1%"}
{"smiles": "O=S(=O)(N/N=C\\c1cccn1-c1ccccc1)c1ccc2ccccc2c1", "inhibition": "49.7%"}
{"smiles": "Cn1c2c(c(=O)n(C)c1=O)CN(Cc1ccco1)CN2", "inhibition": "0.4%"}
{"smiles": "Cc1nn(-c2cc(Cl)ccc2N)c(=O)c2ccccc12", "inhibition": "8.7%"}
{"smiles": "O=C(OC1CCOC1=O)c1ccc(-c2nc3ccccc3s2)s1", "note": "(configuration not stated)", "inhibition": "11.3%"}
{"smiles": "Cn1c(Cn2nnc3ccccc32)nnc1SCC(=O)c1ccccc1F", "inhibition": "7.9%"}
{"smiles": "CCCCSc1[nH]c(=O)c(C(=O)OCC)cc1C#N", "inhibition": "3.8%"}
{"smiles": "COc1ccc(C)cc1NC(=O)CCS(=O)(=O)c1cccc2nonc12", "inhibition": "82.1% (active)"}
{"smiles": "C/C(=N\\NC(=O)c1nc(C)cc(C)n1)c1ccccc1", "inhibition": "-4%"}
{"smiles": "CN=C1SC(CC(=O)Nc2ccc(C(=O)O)cc2)C(=O)N1C", "note": "(configuration not stated)", "inhibition": "-4.9%"}
{"smiles": "O=c1c2ccccc2nnn1CSc1nc2sc3c(c2c(=O)n1CC1CCCO1)CCC3", "note": "(configuration not stated)", "inhibition": "56.4% (active)"}
{"smiles": "CCOC(=O)c1[nH]cnc1C(=O)NC1CCCCC1", "inhibition": "18.3%"}
{"smiles": "CCOC(=O)CNC(=O)CSc1nnc(COc2ccc(Cl)cc2)n1CC", "inhibition": "14.7%"}
{"smiles": "CCc1c(O)nc(SCC(=O)N2CCCCC2)n(-c2ccccc2C)c1=O", "inhibition": "0.9%"}
{"smiles": "COC(=O)C1C(=O)NCC1c1ccc(C)cc1", "note": "(configuration not stated)", "inhibition": "10.9%"}
{"smiles": "C=CCNC(=O)C1CC=CCC1C(=O)O", "note": "(configuration not stated)", "inhibition": "-11.3%"}
